Eight compounds from PubChem BioAssay (Tox21) can be followed below.

In test [1] the target is Thyrotropin receptor (Homo sapiens) (UniProt P16473). Nature of the test: qHTS assay to identify small molecule antagonists of the thyroid stimulating hormone receptor (TSHR) signaling pathway (AID 1259385; calls by dose curve; also: nearly all actives have a fitted effect of over 20% in size). Summed up: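 TSHR-HEK293 cells were plated and held 18 h at 37C/5% CO2, then given compound plus Ro20-1724 and stimulated with TSH at 1.5 ng/mL final. After 30 min at room temperature, cAMP was detected with cAMP-d2/anti-cAMP-cryptate (1 h) by fluorescence.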
Sequence of Thyrotropin receptor (Homo sapiens) (P16473 whole entry, looked up): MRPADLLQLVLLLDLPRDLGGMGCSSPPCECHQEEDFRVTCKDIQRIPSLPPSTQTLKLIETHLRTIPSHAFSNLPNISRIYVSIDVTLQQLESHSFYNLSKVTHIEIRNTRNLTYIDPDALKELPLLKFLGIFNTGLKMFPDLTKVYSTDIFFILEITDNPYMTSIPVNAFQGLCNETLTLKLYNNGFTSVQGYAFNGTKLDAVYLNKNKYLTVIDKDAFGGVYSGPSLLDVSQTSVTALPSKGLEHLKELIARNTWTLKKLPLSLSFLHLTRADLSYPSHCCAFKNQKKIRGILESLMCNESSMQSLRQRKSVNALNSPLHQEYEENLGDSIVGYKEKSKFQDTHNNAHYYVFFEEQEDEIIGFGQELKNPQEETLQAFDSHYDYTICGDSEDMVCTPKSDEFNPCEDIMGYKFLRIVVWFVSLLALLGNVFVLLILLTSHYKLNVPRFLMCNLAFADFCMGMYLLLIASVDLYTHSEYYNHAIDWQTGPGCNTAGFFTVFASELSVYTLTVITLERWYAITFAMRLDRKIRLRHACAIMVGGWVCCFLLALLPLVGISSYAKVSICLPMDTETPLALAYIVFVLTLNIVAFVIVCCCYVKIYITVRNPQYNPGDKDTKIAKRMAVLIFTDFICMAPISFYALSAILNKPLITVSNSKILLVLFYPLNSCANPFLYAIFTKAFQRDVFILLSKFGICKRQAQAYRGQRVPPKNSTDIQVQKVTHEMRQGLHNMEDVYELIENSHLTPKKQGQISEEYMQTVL

The nature of test [2]: qHTS assay to identify small molecule agonists of the estrogen receptor alpha (ER-alpha) signaling pathway in the presence of an antagonist - cell viability counter screen (AID 1259386).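 Also: cells exposed to compounds for 22 h at 37 °C before the viability read; nearly all actives have a fitted effect of over 30% in size.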 Also: potency is read from the fitted curve at half-maximal effect. The procedure, abridged: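 Viability counter screen using VM7Luc4E2 (full-length ER-alpha, four ERE-luciferase). The cells were treated with compounds alongside ICI-182,780 10.0nM for 22hr, and live-cell protease fluorescence was quantified with CellTiter-Fluor.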

Test [3] has as its target Progesterone receptor (Homo sapiens) (UniProt P06401). Nature of the test: qHTS assay to identify small molecule agonists of the progesterone receptor (PR) signaling pathway (AID 1346784; calls by dose curve; also: nearly all actives have a fitted effect of over 30% in size). Summed up:
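PR-UAS-bla HEK 293T cells carrying a UAS-driven beta-lactamase reporter were seeded in medium with 2% charcoal-stripped FBS, preincubated 6 hr at 37C, then exposed to compounds in DMSO for 16 hr; agonism was read by LiveBLAzer B/G FRET fluorescence.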
On the technique in general: Quantitative high-throughput screening tests each substance at several concentrations.

Test [4] has the same target. Nature of the test: qHTS assay to identify small molecule antagonists of the progesterone receptor (PR) signaling pathway (AID 1346795; active = well fitted inhibition curve with a large enough effect in the signal ratio in the repeat runs, not every such curve was filed as active; the % refers to the signal ratio). Summed up: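 PR-UAS-bla HEK293T cells carrying a UAS-driven beta-lactamase reporter were plated in medium with 2% charcoal-stripped FBS and rested 6 hr at 37C. Compounds were added with 1 nM R5020 (final) for 16 hr, then FRET substrate loaded 2 hr at room temperature.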

Test [5] is described as follows: qHTS assay to identify small molecule antagonists of the progesterone receptor (PR) signaling pathway - cell viability counter screen (AID 1346798). Also: series mostly up to about 92 µM; nearly all actives have a fitted effect of over 50% in size. Summed up:
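PR-UAS-bla HEK293T cells in medium with 2% charcoal-stripped FBS were treated with compounds plus R5020 for 16 hr at 37C. Cell viability was then read by CellTiter-Glo luminescence after 30 min at room temperature in the same wells.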

A short description of test [6]: qHTS assay to identify small molecule agonists of the progesterone receptor (PR) signaling pathway - cell viability counter screen (AID 1346799; calls by dose curve; also: nearly all actives have a fitted effect of over 45% in size). Summed up: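 PR-UAS-bla HEK293T cells, 3,000 per well in medium with 2% charcoal-stripped FBS, were preincubated 6 hr at 37C, then exposed to compounds for 16 hr; viability was read as CellTiter-Glo luminescence after 30 min at room temperature.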

Test [7] is described as follows: qHTS assay to identify small molecule antagonists of the TGF-beta/Smad signaling pathway - cell viability counter screen (AID 1346824). Also: nearly all actives have a fitted effect of over 50% in size. Summed up:
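SBE-bla HEK 293T cells were plated overnight at 37 C, then given compounds in DMSO plus TGF-beta1 (added as 0.25 ng/mL solution) for 5 hr. After the bla read, CellTiter-Glo was added to the same wells and luminescence read after 30 min at room temperature.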

Test [8] can be described thus: qHTS assay to identify small molecule agonists of the TGF-beta/Smad signaling pathway (AID 1346859; active = well fitted activation curve with a large enough effect in the signal ratio in the repeat runs, not every such curve was filed as active; the % refers to the signal ratio; also: series mostly up to about 77 µM). The procedure, abridged: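 HEK 293T cells stably carrying a beta-lactamase reporter driven by the Smad binding element were seeded overnight, exposed to DMSO-dissolved compounds for 5 hr at 37 C, 5% CO2, then loaded with FRET substrate for 2 hr at room temperature.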

For test [9], the target named is Thyrotropin-releasing hormone receptor (Homo sapiens) (UniProt P34981). Nature of the test: qHTS assay to identify small molecule antagonists of the thyrotropin-releasing hormone receptor (TRHR) signaling pathway (AID 1346877; active = well fitted inhibition curve with a large enough effect in the repeat runs, not every such curve was filed as active; also: series mostly up to about 51 µM). The procedure, abridged:
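Following an 18 h incubation at 37 °C and a 2 h calcium dye load, TRHR-HEK293 cells were exposed to compound (5 min, room temperature) and challenged with TRH, 1 nM final.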

Test [10] has the same target. Nature of the test: qHTS assay to identify small molecule agonists of the thyrotropin-releasing hormone receptor (TRHR) signaling pathway (AID 1346891; calls by dose curve; also: series mostly up to about 58 µM). The procedure, abridged:
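TRHR-expressing HEK293 cells were plated 18 h at 37 °C/5% CO2, loaded with calcium dye 2 h at 37 °C, then given compound in DMSO; fluorescence was read kinetically for 3 min at 1 s intervals.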

A short description of test [11]: Human pregnane X receptor (PXR) small molecule agonists, qHTS cell viability counter screen (AID 1346977). Also: nearly all actives have a fitted effect of over 50% in size. The procedure, abridged:
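PXR-Luc HepG2 cells in medium with 5% charcoal-stripped FBS were pre-incubated 5hr, then exposed to compounds for 24hr at 37C. Viability was read in the same wells by CellTiter-Fluor fluorescence, reagent added after 23hr with a 1hr incubation.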

A short description of test [12]: Caspase-3/7 induction in HepG2 cells by small molecules, qHTS assay (AID 1346978). Also: nearly all actives have a fitted effect of over 15% in size. Also: potency is read from the fitted curve at half-maximal effect. The procedure, abridged:
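Wild-type HepG2 cells (2,000/well) were settled 5 h at 37 C, 5% CO2, then exposed to compounds in DMSO for 17 h. Caspase-3/7 activity was read by luminescence 30 min after adding Caspase-Glo 3/7 reagent at room temperature.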

Test [13] in a line: Caspase-3/7 induction in CHO-K1 cells by small molecules, qHTS assay (AID 1346980). Also: nearly all actives have a fitted effect of over 15% in size. The procedure, abridged: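 Wild-type cells were seeded at 1,500 per well and settled 5 hr at 37 C, 5% CO2, then exposed to DMSO-dissolved compounds for 17 hr. Caspase-Glo 3/7 reagent was added, and luminescence was read after 30min at room temperature.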
Test [14] is described as follows: Caspase-3/7 induction in HepG2 cells by small molecules, qHTS cell viability counter screen (AID 1346981). Also: series mostly up to about 92 µM; nearly all actives have a fitted effect of over 30% in size. The procedure, abridged:
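Viability determined by CellTiter-Fluor fluorescence in HepG2 wells also used for the luminescent Caspase-Glo 3/7 read. Compounds were present for 16 hr at 37 C, 5% CO2 before reagent addition.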

In test [15] the target is Nuclear receptor subfamily 1 group I member 2 (Rattus norvegicus) (UniProt Q9R1A7). Nature of the test: Rat pregnane X receptor (rPXR) activation by small molecules, qHTS assay (AID 1346983). Also: nearly all actives have a fitted effect of over 20% in size. The conditions noted are these: rPXR luciferase reporter cells, One-Glo luminescence, 24 h; stronger effect = higher value. Summed up: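 Cell-based rPXR luciferase reporter assay, 2,000 cells per well, rested 5hr at 37 C before compound addition in DMSO, then 24 hr at 37 C. One-Glo reagent was added and luminescence read after 30 min at room temperature.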
Sequence of Nuclear receptor subfamily 1 group I member 2 (Rattus norvegicus) (Q9R1A7 whole entry, looked up): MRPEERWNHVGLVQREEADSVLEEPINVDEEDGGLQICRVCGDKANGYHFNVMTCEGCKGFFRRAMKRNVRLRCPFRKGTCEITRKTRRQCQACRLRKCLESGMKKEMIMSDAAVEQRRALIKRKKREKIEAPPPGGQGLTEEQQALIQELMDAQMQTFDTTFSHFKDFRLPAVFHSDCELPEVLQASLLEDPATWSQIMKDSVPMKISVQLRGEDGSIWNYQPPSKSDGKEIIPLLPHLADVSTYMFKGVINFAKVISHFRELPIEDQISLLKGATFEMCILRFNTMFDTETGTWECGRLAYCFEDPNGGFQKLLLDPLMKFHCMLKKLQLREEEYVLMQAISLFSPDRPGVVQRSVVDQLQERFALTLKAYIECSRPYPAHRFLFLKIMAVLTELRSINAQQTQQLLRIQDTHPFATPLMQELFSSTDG

For test [16], the target named is Nuclear receptor subfamily 1 group I member 2 (Homo sapiens) (UniProt O75469). As to the kind of experiment: CYP3A4 induction through human pregnane X receptor (PXR) by small molecules, qHTS assay (AID 1346984). Also: nearly all actives have a fitted effect of over 40% in size. Summed up:
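Readings come from a luciferase reporter: DPX-2 cells, which are HepG2 cotransfected with PXR and a CYP3A4-promoter construct, were exposed to test compounds for 24 h at 37C before One-Glo detection.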

Test [17] shares this target. As to the kind of experiment: Human pregnane X receptor (PXR) activation by small molecules, qHTS assay (AID 1346985). Also: nearly all actives have a fitted effect of over 40% in size. The procedure, abridged:
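DPX-2 cells (HepG2 co-transfected with a PXR response element and a CYP3A4-promoter luciferase construct) were seeded at 2,000 per well, rested 5 hr at 37C, then exposed to DMSO-dissolved compounds for 24 hr. Activation was read as luciferase luminescence.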

A short description of test [18]: qHTS assay to identify small molecule agonists of the TGF-beta/Smad signaling pathway - cell viability counter screen (AID 1346829). Also: top concentration of the series differs between compounds; nearly all actives have a fitted effect of over 45% in size. The procedure, abridged: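 Here the cytotoxicity of library compounds is measured in SBE-bla HEK 293T cells treated for 5 hr, using CellTiter-Glo added to wells already read for the beta-lactamase reporter.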
Test [19] in a line: Caspase-3/7 induction in CHO-K1 cells by small molecules, qHTS cell viability counter screen (AID 1346979). Also: nearly all actives have a fitted effect of over 35% in size. The procedure, abridged:
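Wild-type CHO-K1 cells were seeded at 1,500 per well, rested 5hr at 37 C, then exposed to compounds in DMSO. After 16hr, CellTiter-Fluor reagent was added and fluorescence read 1hr later as the viability measure.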

Values joined by “and” are separate entries in the source; they are usually repeats but may differ in a detail not shown here. Equal entries are not always repeated. Inconclusive results are not listed. The source holds several records for some structures; these can differ, active in one and inactive in another. Active and inactive are the calls of the source. Unless noted, calls follow the shape of the dose curve; as a rule, active = well fitted curve in the direction sought with a large enough effect in the repeat runs; inconclusive = weak or mixed curves; inactive = no such curve, though single readings can be large; an effect the other way counts as inactive or inconclusive.
% is scaled to controls: 0 for no effect and ±100 for the full control effect.

Sequence of Thyrotropin-releasing hormone receptor (Homo sapiens) (P34981 whole entry, looked up): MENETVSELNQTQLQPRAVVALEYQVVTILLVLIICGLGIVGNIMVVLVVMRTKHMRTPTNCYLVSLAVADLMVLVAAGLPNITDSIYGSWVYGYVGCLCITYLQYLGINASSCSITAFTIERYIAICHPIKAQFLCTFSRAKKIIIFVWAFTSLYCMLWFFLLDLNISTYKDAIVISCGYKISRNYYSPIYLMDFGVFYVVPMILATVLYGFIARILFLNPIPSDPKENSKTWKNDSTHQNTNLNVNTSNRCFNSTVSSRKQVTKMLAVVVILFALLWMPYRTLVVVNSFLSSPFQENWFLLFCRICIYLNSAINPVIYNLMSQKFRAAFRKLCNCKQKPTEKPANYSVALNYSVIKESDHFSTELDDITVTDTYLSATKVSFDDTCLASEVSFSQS
Sequence of Progesterone receptor (Homo sapiens) (P06401 whole entry, looked up): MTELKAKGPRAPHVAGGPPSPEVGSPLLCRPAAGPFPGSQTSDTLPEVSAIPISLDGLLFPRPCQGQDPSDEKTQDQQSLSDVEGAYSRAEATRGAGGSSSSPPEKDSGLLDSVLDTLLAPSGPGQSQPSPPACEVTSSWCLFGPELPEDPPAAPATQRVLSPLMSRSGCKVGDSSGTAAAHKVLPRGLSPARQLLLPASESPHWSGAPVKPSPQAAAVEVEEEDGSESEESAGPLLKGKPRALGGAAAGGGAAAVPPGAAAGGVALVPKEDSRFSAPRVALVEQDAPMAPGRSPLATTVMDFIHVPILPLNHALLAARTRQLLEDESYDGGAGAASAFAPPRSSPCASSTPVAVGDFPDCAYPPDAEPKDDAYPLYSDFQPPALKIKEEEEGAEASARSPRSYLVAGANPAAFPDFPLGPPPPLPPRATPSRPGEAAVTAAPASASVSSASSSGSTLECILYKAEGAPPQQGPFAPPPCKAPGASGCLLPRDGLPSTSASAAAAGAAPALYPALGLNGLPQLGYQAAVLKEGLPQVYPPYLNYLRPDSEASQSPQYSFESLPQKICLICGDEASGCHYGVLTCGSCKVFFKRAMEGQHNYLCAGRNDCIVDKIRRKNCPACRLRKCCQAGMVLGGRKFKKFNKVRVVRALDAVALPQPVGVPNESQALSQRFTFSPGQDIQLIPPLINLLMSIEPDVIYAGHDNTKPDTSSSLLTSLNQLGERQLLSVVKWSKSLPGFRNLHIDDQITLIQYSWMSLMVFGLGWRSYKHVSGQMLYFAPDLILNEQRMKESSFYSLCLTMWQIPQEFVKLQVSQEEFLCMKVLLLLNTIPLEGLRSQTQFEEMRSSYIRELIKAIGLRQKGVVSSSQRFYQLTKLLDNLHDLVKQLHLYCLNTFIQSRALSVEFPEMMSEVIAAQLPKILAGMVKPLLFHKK

`NC(=O)c1ccccc1O`: the compound was classed as inactive in test [1], in test [4], in test [7], in [8], in [9] and in test [10]. Also, the outcome in test [13] and in test [16] was inactive. The Potency result in [2], in [3], in [5], in [6], in [11] and in test [12] was “inactive” in each case. The Potency entry in [14] and in test [17] was “inactive” each time. The max activation in test [15] is -6.5% (inactive).
Take `O=C(c1ccccc1)C(O)c1ccccc1` (stereo not given): the call in test [1], in test [4], in test [7], in test [8], in [9] and in [10] was inactive. The result in test [13] and in test [16] was inactive. The Potency result in [2], in test [5], in test [6], in test [18], in test [11] and in [12] was “inactive” in each case. Further, the Potency entry in test [19], in test [14] and in [17] was “inactive” in each case. For the same compound, in [15], the max activation is -4.09% (inactive).
Consider `NC(=O)NC1NC(=O)NC1=O` (stereo not given), for which the outcome in test [1], in [4], in test [7], in [8], in test [9] and in test [10] was inactive. Also, the compound was classed as inactive in [13]. Also, the Potency result in test [2], in [3], in test [5], in [6], in [11] and in test [12] was “inactive” each time. The Potency result in test [19] and in test [14] was “inactive” each time. Further, in [15], the max activation was -1.54% (inactive).
On to `CCC1(c2ccccc2)C(=O)NCNC1=O`, for which the compound was classed as inactive in test [1], in test [4], in test [7], in test [8] and in test [13]. Further, the Potency result in [2], in [3], in [5], in test [6], in [11] and in test [12] was “inactive” throughout. For the same compound, the Potency result in [19] and in [14] was “inactive” in each case.
As for `Nc1ccc(O)c(C(=O)O)c1`, the call in test [1], in test [4], in test [7], in test [8], in [9] and in test [10] was inactive. Also, the compound was called inactive in [13]. In test [2], the Potency was 48.1 µM (active) and 54.5 µM (active). Further, the Potency entry in test [5], in test [6], in test [18], in test [11], in test [12] and in test [14] was “inactive” in each case.
`O=C1NC(=O)c2ccccc21`: the result in test [1], in [4], in test [7], in [8] and in test [13] was inactive. In addition, the Potency result in [2], in test [5], in test [6], in test [18], in [11] and in test [12] was “inactive” in each case. Further, the Potency entry in test [19] and in [14] was “inactive” throughout.
In the case of `CC(O)CO` (stereo not given), the result in [1], in test [4], in [7], in test [8], in test [9] and in test [10] was inactive. Also, the compound was called inactive in test [13] and in test [16]. Further, the Potency entry in test [2], in test [5], in test [6], in test [18], in test [11] and in test [12] was “inactive” in each case. Further, the Potency entry in test [14] and in [17] was “inactive” each time. Further, the max activation in test [15] is 1.42% (inactive).
Consider `O=c1cc[nH]c(=S)[nH]1`, for which the outcome in test [1], in test [4], in test [7], in test [8], in test [9] and in test [10] was inactive. Besides, the compound was classed as inactive in [13] and in test [16]. Moreover, the Potency entry in test [2], in test [5], in [6], in test [18], in test [11] and in test [14] was “inactive” each time. In addition, the Potency entry in [17] is “inactive”. Also, in test [12], the Potency was 30.8 µM (active) and inactive. Also, the max activation in test [15] is -8.7% (inactive).
